For some assays here: Results with a measured potency or affinity are listed apart.
How the values were obtained:
Design in all cases: scale not given: direction of the effect not stated beside the values
[1] = target: Protein translocase subunit SecA (Escherichia coli (strain K12)) (UniProt P10408); assay: Assay to Identify E. coli SecA ATPase Inhibitors; type: functional; conditions: 30 µM
[2] = target: T1, Ubiquitin-activating enzyme e1, putative (Leishmania donovani (strain BPK282A1)) (UniProt E9BSI1); assay: Leishmania donovani Ubiquitin Activating Enzyme (LdE1); type: functional; conditions: 30 µM
T1 sequence (whole entry): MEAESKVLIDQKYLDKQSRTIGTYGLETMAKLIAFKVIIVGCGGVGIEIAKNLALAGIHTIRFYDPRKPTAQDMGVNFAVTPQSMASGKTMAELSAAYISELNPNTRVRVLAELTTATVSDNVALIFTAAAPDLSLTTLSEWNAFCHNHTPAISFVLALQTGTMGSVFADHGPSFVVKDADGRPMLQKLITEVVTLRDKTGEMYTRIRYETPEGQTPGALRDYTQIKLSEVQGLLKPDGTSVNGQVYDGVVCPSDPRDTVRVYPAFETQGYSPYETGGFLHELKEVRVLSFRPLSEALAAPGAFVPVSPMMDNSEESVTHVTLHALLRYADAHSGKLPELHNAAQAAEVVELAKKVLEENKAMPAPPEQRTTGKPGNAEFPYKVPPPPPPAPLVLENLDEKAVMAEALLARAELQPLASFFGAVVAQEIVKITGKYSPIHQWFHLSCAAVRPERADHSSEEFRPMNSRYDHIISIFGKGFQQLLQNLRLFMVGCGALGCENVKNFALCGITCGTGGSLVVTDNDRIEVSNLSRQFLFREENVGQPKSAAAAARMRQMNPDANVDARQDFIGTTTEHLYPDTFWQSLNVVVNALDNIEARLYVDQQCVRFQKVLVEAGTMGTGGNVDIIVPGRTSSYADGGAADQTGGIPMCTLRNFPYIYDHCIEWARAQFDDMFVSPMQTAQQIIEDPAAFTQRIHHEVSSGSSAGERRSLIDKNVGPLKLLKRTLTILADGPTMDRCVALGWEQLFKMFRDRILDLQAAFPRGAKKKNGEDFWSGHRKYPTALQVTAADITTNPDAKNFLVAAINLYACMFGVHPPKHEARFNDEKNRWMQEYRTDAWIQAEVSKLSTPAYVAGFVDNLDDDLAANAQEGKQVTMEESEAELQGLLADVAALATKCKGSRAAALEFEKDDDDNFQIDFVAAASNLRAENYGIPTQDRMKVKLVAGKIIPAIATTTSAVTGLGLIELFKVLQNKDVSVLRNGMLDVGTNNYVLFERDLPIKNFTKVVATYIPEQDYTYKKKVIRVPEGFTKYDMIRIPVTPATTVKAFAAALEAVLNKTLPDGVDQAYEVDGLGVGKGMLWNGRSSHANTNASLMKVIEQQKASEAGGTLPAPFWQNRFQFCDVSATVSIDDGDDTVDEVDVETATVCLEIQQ

[3] = target: AMP-activated protein kinase, AMPK (Homo sapiens) (UniProt P54646+O43741+P54619+Q9UGJ0+Q9Y478+Q13131+Q9UGI9); assay: AMP-dependent Kinase enzyme assay. An in vitro enzyme assay that detects ADP turnover that is directly proportional to AMPK activity. This uses naive AMPK that is activated during the assay with MK-8722; type: functional; conditions: 30 µM
[4] = target: Sialic acid-binding Ig-like lectin 9 (Homo sapiens) (UniProt Q9Y336); assay: Hs-Siglec9 ALPHAscreen SOP 20170721; conditions: 10 µM
Sialic acid-binding Ig-like lectin 9 (Homo sapiens), sequence (Q9Y336 whole entry): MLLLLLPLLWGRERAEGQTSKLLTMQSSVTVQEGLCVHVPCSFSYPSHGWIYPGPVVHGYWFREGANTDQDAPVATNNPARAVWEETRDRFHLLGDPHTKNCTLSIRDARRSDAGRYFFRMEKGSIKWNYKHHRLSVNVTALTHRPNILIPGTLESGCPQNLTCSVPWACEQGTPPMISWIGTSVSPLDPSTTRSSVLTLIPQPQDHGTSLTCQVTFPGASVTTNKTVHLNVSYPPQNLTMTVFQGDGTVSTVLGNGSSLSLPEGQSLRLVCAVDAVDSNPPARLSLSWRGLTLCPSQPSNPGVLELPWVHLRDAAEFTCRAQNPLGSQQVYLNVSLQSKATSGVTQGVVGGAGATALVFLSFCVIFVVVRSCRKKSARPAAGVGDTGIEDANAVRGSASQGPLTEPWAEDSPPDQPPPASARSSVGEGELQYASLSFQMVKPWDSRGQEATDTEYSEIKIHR

[5] = test system: Trypanosoma cruzi; assay: Trypanosoma cruzi phosphomannomutase and mannose-1-phosphate guanylyltransferase assay; type: functional; conditions: 10 µM
[6] = target: T2, Arginase-2, mitochondrial (Homo sapiens) (UniProt P78540); assay: in vitro enzyme assay to detect the production of urea directly proportional to the activity of Arginase II; type: functional; conditions: 33.3 µM; also: in the data most compounds retested in dose-response had high values
T2 sequence (whole entry): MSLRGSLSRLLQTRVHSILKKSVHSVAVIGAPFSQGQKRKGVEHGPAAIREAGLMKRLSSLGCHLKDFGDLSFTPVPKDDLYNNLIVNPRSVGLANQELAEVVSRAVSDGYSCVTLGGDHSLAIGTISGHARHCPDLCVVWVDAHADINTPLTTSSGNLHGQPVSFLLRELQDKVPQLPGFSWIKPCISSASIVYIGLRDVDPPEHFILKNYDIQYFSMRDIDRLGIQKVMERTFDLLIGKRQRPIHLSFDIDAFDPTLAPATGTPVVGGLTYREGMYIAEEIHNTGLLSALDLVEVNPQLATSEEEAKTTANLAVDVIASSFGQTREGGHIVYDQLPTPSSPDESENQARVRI

[7] = target: T3, Proteasome subunit beta (Trypanosoma cruzi) (UniProt O96673); assay: Trypanosoma cruzi proteasome chymotrypsin-like activity (TcProtChymo) assay.; also: in the data most compounds retested in dose-response had high values; type: functional; conditions: 9.37 µM
T3 sequence (whole entry): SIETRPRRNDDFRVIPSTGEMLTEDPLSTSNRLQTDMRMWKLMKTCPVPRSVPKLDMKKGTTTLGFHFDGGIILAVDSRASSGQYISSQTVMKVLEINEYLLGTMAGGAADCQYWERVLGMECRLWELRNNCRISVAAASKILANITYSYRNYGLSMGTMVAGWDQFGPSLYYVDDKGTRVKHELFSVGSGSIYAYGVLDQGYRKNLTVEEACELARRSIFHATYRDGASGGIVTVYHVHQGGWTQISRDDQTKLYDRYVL

[8] = species on record: Homo sapiens; assay: To identify inhibition of the IFN signalling (Jak-Stat) pathway via expression of an eGFP reporter gene under the control of an IFN-stimulated response element (ISRE) containing MxA promoter.; type: functional; conditions: 30 µM
[9] = target: T4, Tyrosyl-tRNA synthetase, putative (Trypanosoma cruzi (strain CL Brener)) (UniProt Q4DSP6); assay: Trypanosoma cruzi tyrosyl tRNA synthetase (TcYRS) _High Tyrosine SOP; type: functional; conditions: 30 µM; also: in the data most compounds retested in dose-response had high values
T4 sequence (whole entry): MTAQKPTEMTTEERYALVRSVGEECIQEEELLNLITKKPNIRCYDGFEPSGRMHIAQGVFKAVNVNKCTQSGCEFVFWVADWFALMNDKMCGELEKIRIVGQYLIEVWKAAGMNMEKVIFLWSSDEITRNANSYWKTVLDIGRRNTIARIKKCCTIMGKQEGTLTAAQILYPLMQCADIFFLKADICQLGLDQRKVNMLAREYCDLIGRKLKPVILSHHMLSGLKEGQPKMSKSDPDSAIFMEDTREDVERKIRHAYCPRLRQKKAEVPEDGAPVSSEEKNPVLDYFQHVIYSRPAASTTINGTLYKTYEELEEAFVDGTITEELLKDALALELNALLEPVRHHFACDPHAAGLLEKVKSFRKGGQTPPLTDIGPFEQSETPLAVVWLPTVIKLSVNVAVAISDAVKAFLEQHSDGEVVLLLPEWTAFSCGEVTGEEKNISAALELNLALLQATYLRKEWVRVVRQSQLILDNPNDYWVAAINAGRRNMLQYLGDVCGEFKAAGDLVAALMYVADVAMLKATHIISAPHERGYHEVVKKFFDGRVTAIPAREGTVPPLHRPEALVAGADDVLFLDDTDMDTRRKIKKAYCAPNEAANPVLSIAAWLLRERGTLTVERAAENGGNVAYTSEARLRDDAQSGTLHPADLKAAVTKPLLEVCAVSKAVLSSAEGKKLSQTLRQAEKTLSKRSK

[10] = target: T4, Tyrosyl-tRNA synthetase, putative (Trypanosoma cruzi (strain CL Brener)); assay: Trypanosoma cruzi tyrosyl tRNA synthetase (TcYRS) SOP; type: functional; conditions: 30 µM
[11] = target: Chromo domain-containing protein 1 (Saccharomyces cerevisiae (strain ATCC 204508 / S288c) (Baker's yeast)) (UniProt P32657); assay: ScCHD-1 Enzyme Inhibition Assay; type: functional; conditions: 30 µM; also: in the data most compounds retested in dose-response had high values
Chromo domain-containing protein 1 (Saccharomyces cerevisiae (strain ATCC 204508 / S288c) (Baker's yeast)), sequence (P32657 whole entry, the tested form may be a part): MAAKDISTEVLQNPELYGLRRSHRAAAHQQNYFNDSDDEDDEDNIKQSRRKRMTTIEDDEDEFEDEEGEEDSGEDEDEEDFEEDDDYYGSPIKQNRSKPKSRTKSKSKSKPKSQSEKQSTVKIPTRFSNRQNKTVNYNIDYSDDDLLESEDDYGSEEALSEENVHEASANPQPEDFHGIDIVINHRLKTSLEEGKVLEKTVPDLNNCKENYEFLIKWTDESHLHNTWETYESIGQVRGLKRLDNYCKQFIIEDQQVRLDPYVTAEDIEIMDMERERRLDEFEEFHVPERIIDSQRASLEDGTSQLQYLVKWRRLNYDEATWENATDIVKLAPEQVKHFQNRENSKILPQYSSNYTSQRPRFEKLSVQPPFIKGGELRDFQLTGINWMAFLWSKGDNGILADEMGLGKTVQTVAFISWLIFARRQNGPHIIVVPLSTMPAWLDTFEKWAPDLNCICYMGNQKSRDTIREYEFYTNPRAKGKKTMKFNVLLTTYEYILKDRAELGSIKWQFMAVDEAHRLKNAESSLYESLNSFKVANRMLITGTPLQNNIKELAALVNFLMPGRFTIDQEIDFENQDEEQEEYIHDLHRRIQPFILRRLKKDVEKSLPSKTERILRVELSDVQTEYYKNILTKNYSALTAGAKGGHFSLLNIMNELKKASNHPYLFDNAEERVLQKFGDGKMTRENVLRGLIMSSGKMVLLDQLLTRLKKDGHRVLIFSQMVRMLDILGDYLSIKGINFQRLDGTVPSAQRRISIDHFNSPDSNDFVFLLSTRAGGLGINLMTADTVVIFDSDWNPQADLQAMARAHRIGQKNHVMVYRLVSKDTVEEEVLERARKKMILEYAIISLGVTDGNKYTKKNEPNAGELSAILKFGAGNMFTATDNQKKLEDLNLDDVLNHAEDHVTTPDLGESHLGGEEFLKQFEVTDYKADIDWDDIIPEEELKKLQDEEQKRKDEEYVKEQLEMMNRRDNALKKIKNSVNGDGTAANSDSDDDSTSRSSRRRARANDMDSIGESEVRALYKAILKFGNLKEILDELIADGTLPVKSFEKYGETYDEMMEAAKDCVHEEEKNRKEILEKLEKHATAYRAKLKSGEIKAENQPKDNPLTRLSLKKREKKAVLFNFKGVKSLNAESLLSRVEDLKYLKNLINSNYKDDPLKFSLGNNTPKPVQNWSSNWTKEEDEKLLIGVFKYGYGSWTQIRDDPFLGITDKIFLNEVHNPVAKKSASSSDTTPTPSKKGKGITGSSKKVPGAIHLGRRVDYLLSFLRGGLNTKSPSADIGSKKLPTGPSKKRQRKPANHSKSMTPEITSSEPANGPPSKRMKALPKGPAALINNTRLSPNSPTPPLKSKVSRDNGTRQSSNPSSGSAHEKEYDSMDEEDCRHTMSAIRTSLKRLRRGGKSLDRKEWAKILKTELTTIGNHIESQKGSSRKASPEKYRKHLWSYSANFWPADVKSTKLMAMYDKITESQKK

Protein translocase subunit SecA (Escherichia coli (strain K12)), sequence (P10408 whole entry): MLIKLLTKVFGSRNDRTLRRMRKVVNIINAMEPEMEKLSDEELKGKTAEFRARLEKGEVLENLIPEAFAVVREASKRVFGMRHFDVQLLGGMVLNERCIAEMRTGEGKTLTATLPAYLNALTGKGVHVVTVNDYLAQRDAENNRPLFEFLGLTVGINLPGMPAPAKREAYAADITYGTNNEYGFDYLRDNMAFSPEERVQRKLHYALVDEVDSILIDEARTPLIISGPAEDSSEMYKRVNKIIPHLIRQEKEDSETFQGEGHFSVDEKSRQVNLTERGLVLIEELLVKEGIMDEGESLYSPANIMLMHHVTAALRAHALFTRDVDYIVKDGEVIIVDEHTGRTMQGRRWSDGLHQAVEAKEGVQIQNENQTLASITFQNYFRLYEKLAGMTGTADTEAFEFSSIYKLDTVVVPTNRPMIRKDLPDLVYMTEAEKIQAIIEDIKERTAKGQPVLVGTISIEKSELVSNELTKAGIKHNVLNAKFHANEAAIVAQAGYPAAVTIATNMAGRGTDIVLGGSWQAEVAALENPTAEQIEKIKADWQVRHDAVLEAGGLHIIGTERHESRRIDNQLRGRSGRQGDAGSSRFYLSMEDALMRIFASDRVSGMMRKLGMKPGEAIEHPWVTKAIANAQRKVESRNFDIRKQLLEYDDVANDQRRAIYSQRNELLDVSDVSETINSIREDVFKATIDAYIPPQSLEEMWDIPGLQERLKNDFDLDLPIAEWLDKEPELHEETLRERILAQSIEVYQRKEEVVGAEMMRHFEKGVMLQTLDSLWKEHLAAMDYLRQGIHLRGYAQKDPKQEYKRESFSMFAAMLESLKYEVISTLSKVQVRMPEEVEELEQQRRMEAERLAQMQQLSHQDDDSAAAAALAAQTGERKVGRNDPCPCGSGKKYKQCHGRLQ

Compound	Percent Effect [1]	Percent Effect [2]	Percent Effect [3]	Percent Effect [4]	Percent Effect [5]	Percent Effect [6]	Percent Effect [7]	Percent Effect [8]	Percent Effect [9]	Percent Effect [10]	Percent Effect [11]
CS(=O)(=O)CCC(=O)N1CCC2(CCCN(C3CCOCC3)C2=O)C1 (configuration not stated)	0.12%	8.22%	-3.26%	6.39%	1.19%	-3.19%	12.6%	-2.62%	6.25%	13.6%	-3.06%
CN(C)S(=O)(=O)N1CCC[C@]2(C[C@@H](Oc3ccccn3)CO2)C1	-0.984%	7.79%	2.82%	5.42%	-4.63%	-5.81%	9.75%	5%	-1.06%	6.41%	-6.01%
Cc1nccn1-c1cccc(C2CCCN(C3CCCCC3)C2)n1 (configuration not stated)	-7.63%	-4.05%	3.56%	-0.877%	2.17%	4.41%	14.8%	2.91%	22.6%	27.3%	-10.9%
CC(C)(C)n1cc(C(=O)N2CCN(Cc3ccsc3)CC2)cn1	-3.19%	10.5%	2.2%	9.1%	7.71%	-3.06%	3.51%	-5.26%	6.37%	17.1%	-11%
Cc1nnsc1C(=O)N1CCC2(CC1)c1nc[nH]c1CCN2CC(C)C	-4.82%	5.33%	-0.152%	-8.33%	-1.46%	-2.08%	12.4%	-1.57%	1.64%	6.17%	-5.05%
CCc1nc(CN2CCN(C(=O)CCc3ccccc3)CC2)cs1	-6.36%	19%	-2.93%	5.39%	-1.95%	2.8%	16.5%	3.67%	-1.04%	17.7%	-23.8%
Cc1nn(-c2ccccc2)c2c1C(c1ccc(C(=O)O)cc1)CC(=O)N2 (configuration not stated)	-4.78%	10.7%	-3.15%	13.8%	6.33%	2.6%	7.85%	11.5%	3.83%	6.17%	-14.9%
Cc1cccc(C)c1NC(=O)CCNC(=O)c1ccoc1	-3.75%	18.2%	5.22%	-2.96%	1.27%	0.21%	20.3%	16%	10.5%	14.1%	-8.58%
CCNC(c1ccc(OC)cc1)c1cccnc1 (configuration not stated)	-5.06%	-1.27%	5.52%	9.44%	-1.74%	-0.645%	3.94%	6.89%	1.04%	5.06%	-10.2%
CCc1nc(CN2CCCC(NCc3nc4cccnc4[nH]3)C2)no1 (configuration not stated)	-0.119%	20.2%	-9.6%	-10.5%	2.36%	0%	5.98%	11.5%	10.3%	16.5%	-8.46%
Cc1cc(C2CCCN(CCCS(=O)(=O)c3ccccc3)C2)n[nH]1 (configuration not stated)	-0.801%	15.2%	-4.79%	-8.5%	-3.87%	6.46%	4.34%	18.4%	4.43%	11.4%	-5.44%
Cn1cnc2c1C(COCC1CC1)CN(Cc1ccc3c(c1)OCO3)C2 (configuration not stated)	-5.21%	-2.7%	15%	-2.11%	-0.977%	-3.75%	0.0845%	12.3%	2.97%	-1.22%	-2.11%
CC(C)c1n[nH]c(C2CN(C(=O)CCCn3cccn3)CCO2)n1 (configuration not stated)	0.0152%	-6.94%	-4.76%	-7.03%	-2.43%	2.21%	11.6%	-1.34%	-1.05%	0%	0.954%
COCCO[C@H]1CCN(C(=O)C2CCOCC2)[C@H]1Cc1ccncc1	-1.4%	16%	-6.31%	-6.51%	-3.94%	-1.17%	9.6%	16.1%	2.13%	6.41%	-2.62%
O=C(NCc1nncn1-c1ccccc1)C1CC(=O)N(CC2CC2)C1 (configuration not stated)	-6.4%	5.41%	-8.14%	7.22%	-3.3%	24.4%	-0.901%	8.14%	3.45%	3.7%	-2.19%
O=C(NCCCn1cncn1)N1CCCC(N2CCCC2)C1 (configuration not stated)	-3.14%	21.1%	-6.64%	-3.21%	3.01%	2.3%	13.4%	14.6%	5.39%	19.5%	-10.5%
CN(C)Cc1cnc2n1CCN(Cc1ccsc1)CC2	-2.78%	13.7%	-4.83%	6.79%	2.98%	1.2%	13.4%	6.89%	8.33%	11.1%	-0.604%
Cc1cc(NS(=O)(=O)c2ccccc2F)ccc1-n1cccc1C(=O)O	-2.35%	2.63%	6.59%	4.36%	-1.27%	-7.1%	24.1%	-10.4%	-4.25%	0%	-2.97%
O=C(Cc1ccccc1)N1CCC2(CC(=O)N(c3cccc(F)c3)C2)C1 (configuration not stated)	-5.5%	2.7%	-5.09%	-3.6%	-1.86%	1.74%	6.09%	-6.6%	3.23%	3.7%	2.85%
O=C(CCc1ccccc1F)NS(=O)(=O)c1ccc2c(c1)OCCCO2	-6.43%	11.4%	2.28%	1.9%	-0.923%	-4.95%	9.09%	6.8%	2.08%	12.7%	-20.4%
CN(C)C(=O)NC1COC2(CCN(C(=O)Nc3ccccc3)CC2)C1 (configuration not stated)	5.37%	18.7%	1.41%	-7.63%	-3.54%	0.699%	8.72%	3.6%	-1.06%	6.41%	2.03%
COc1ccc(CNC(=O)C2(C#N)CCCC2)cc1	-1.97%	12.5%	-13.3%	-2.27%	3.6%	-2.65%	15.1%	-14.7%	4.21%	7.69%	95.5%

Reference: ChEMBL document CHEMBL3988442, “University of Dundee, Small-Polar-MMV Screening Library” (2021)
